# Measurements published in PubChem BioAssay (NCATS).
# Values joined by “and” are separate entries in the source; they are usually repeats but may differ in a detail not shown here. Equal entries are not always repeated. Results filed as inconclusive are left out. Active and inactive are the calls of the source. The call rests on the fitted dose curve; in most records, active means well fitted curve in the direction sought with a large enough effect; inconclusive means small, poorly fitted or top-dose-only effect, or another doubt; inactive means no such curve, though single readings can be large; an effect the other way counts as inactive or inconclusive.
# Tested on: not listed separately
# Test: Inducers of the Endoplasmic Reticulum Stress Response (ERSR) in human glioma: Validation (AID 504836); further: 0% is about no effect
# Details: human glioma cells, ER stress response reporter; series mostly up to 38.3 µM; activation: at the top concentration
# In short: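 Stably transfected U87-MG human glioma cells carrying a GRP78-based luminescent sensor were seeded at 1000 cells/well, pin-dosed with compounds and incubated 16 h. Luciferase reagent was then added, and end-point luminescence was read after 10 min at room temperature.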
Compound,activation,Potency
CCn1cc(C(=O)O)c(=O)c2cc3c(cc21)OCO3,-4.47% (inactive),
CCN(CC)CCNC(=O)c1ccc(NC(C)=O)cc1,6.94% (inactive),
COc1cc2c(cc1O)CC[C@@H]1[C@@H]2CC[C@]2(C)[C@@H](O)CC[C@@H]12,-1.73% (inactive),
CN1C(=O)CC[C@H]1c1cccnc1,-2.7% (inactive),
C[C@@H](N)C1CCC(C(=O)Nc2ccncc2)CC1 (stereo not given in full),-3.25% (inactive),
CC(C)(C)NCC(O)c1ccc(O)c(CO)c1 (stereo not given),,inactive
CNCCc1ccc(O)c(O)c1,-1.74% (inactive),
NCCCC(N)(C(=O)O)C(F)F (stereo not given),-0.54% (inactive),
Cc1cccc(-c2[nH]c(C(C)(C)C)nc2-c2ccc3nccnc3c2)n1,-4.45% (inactive),
NCCS,-1% (inactive),
C[N+](C)(C)CC(=O)O,-2.59% (inactive),
CCN1CCc2nc(N)oc2CC1,1.34% (inactive),
C[N+]1(C)C2CC(OC(=O)[C@H](CO)c3ccccc3)CC1C1OC12 (stereo not given in full),,inactive
CCN(CC)CCn1c(=O)c(Cc2ccc(OC)cc2)nc2ccccc21,-3.81% (inactive),
Clc1ccc(C(c2ccc(Cl)cc2)n2cc[n+](CC(OCc3ccc(Cl)cc3Cl)c3ccc(Cl)cc3Cl)c2)cc1 (stereo not given),-0.773% (inactive),

# Biological target: Ubiquitin carboxyl-terminal hydrolase 1 (Homo sapiens) (UniProt O94782)
# Sequence (O94782 whole entry, looked up): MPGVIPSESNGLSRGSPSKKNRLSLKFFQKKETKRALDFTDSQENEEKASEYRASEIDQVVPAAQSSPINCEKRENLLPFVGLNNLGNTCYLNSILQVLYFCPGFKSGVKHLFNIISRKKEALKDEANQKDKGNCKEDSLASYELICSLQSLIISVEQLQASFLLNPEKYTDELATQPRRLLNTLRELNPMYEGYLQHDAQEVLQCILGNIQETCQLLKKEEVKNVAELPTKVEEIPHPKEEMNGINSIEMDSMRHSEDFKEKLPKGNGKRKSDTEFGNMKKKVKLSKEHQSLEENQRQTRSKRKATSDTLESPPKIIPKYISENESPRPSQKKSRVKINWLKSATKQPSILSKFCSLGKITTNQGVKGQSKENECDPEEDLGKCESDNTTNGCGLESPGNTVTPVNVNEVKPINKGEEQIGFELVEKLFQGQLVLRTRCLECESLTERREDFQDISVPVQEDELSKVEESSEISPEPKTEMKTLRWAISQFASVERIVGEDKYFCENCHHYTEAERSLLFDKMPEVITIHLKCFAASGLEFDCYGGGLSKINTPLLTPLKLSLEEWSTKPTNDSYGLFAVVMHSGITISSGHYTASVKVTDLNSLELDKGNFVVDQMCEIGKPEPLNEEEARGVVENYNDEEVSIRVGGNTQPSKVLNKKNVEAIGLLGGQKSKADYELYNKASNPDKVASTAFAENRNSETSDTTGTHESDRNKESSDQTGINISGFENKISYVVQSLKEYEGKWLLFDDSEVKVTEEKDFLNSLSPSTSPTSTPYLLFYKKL
# Test: Inhibitors of USP1/UAF1: Pilot qHTS (AID 504865); further: nearly all actives have a fitted effect of over 35% in size; further: potency means the concentration at half of the fitted maximal effect;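 on activity change, negative = inhibition: rhodamine fluorescence freed from ubiquitin-rhodamine substrate followed over time; top concentration of the series differs between compounds; on the % scale 0 is the no-effect control and ±100 the full control effect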
# Details: purified USP1/UAF1, Ub-rhodamine cleavage fluorescence; series mostly up to 114 µM; activity change, negative = inhibition: at the top concentration
# In short: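 USP1/UAF1 complex at 1 nM preincubated 15 min at room temperature with compound, then Ub-Rho substrate added at 150 nM final. Fluorescence (480/540 nm) read kinetically in 50 mM HEPES pH 7.8, 0.5 mM EDTA, 1 mM TCEP, 0.1 mg/ml BSA, 0.01% Tween-20.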
Compound,"activity change, negative = inhibition",Potency
COC(=O)c1cncn1C(C)c1ccccc1 (stereo not given),1.77% (inactive),
CCCN1CCO[C@@H]2c3cc(O)ccc3OC[C@@H]21,8.83% (inactive),
Cc1ccc(Cl)c(O)c1,0.384% (inactive),
CNCCc1ccc(O)c(O)c1,-3.78% (inactive),
O=C(O)COc1ccccc1,1.72% (inactive),
CC(=O)OCC1=C(C(=O)O)N2C(=O)[C@@H](N)[C@@H]2SC1,1.5% [at 54.9 µM] (inactive),
C#CC1(O)CCC2C3CCC4=CC(=O)CCC4(C)C3CCC21C (stereo not given),,50.1 µM (active)
CCCCCCCCCC(CC)c1ccc(S(=O)(=O)O)cc1 (stereo not given),,79.4 µM (active)
CN(C)[C@@H]1C(=O)C(C(N)=O)=C(O)[C@@]2(O)C(=O)C3=C(O)c4c(O)cccc4[C@@](C)(O)[C@H]3[C@H](O)[C@@H]12,-14.7% (inactive),
O=C1C(I)=CC(=C(c2cc(I)c(O)c(I)c2)c2ccccc2C(=O)O)C=C1I,,25.1 µM (active)
NC1=NC(=O)N2CC12 (stereo not given),-0.595% (inactive),
CCC(=O)OC1CCC2C3CCC4=CC(=O)CC[C@@]4(C)C3CC[C@]12C (stereo not given in full),-6.26% [at 54.9 µM] (inactive),
C[N+](C)(C)CC(=O)O,6.12% (inactive),
O=C(O)C(Cl)Cl,-0.634% (inactive),
C[C@]12CCC(=O)C(O)=C1CC[C@@H]1[C@H]3CCC(=O)[C@@]3(C)CC[C@@H]12,-9.96% (inactive),
CCOC(=O)c1cncn1[C@H](C)c1ccccc1,-4.65% (inactive),
Cc1cc(O)ccc1Cl,-4.14% (inactive),
C1CCC(NC2CCCCC2)CC1,-7.47% (inactive),
O=[N+]([O-])c1ccc([As](=O)(O)O)cc1,3.65% (inactive),
CCCCCCCCCCCCCCCC[N+](C)(C)C,,22.4 µM (active) and 31.6 µM (active)
